PMC5540273 (PLoS ONE, 2017)

Experiments:
Details in all cases: concentration: 1 μM, replicates: in singlicate; n = 1
CAMKK2 = tested on: CAMKK2
CASK = tested on: CASK
CDC2L1 = tested on: T1, CDC2L1
T1 construct: gene CDK11B

CDC2L2 = tested on: CDC2L2
CDC2L5 = tested on: T2, CDC2L5
T2 construct: gene CDK13

CDK11 = tested on: T3, CDK11
T3 construct: gene CDK19

CDK2 = tested on: CDK2
CDK3 = tested on: CDK3
CDK4-cyclinD1 = tested on: CDK4-cyclinD1
CDK4-cyclinD3 = tested on: CDK4-cyclinD3
CDK4 = tested on: CDK4
CDK5 = tested on: CDK5
CDK7 = tested on: CDK7
CDK8 = tested on: CDK8
CDK9 = tested on: CDK9
CDKL1 = tested on: CDKL1
CDKL2 = tested on: CDKL2
CDKL3 = tested on: CDKL3
CDKL5 = tested on: CDKL5
CHEK1 = tested on: CHEK1
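Also: KINOMEscan kinase panel screen.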

Row | Compound | %Inh (CAMKK2) | %Inh (CASK) | %Inh (CDC2L1) | %Inh (CDC2L2) | %Inh (CDC2L5) | %Inh (CDK11) | %Inh (CDK2) | %Inh (CDK3) | %Inh (CDK4-cyclinD1) | %Inh (CDK4-cyclinD3) | %Inh (CDK4) | %Inh (CDK5) | %Inh (CDK7) | %Inh (CDK8) | %Inh (CDK9) | %Inh (CDKL1) | %Inh (CDKL2) | %Inh (CDKL3) | %Inh (CDKL5) | %Inh (CHEK1)
1 | C[C@@H]1CCCCN1c1cc(-c2ccc3c(N)n[nH]c3c2)nc(N)n1 [GSK2258759] | 26% | 11% | 0% | 18% | 0% | 4% | 0% | 15% | 0% | 7% | 21% | 0% | 0% | 20% | 0% | 6% | 6% | 0% | 0% | 0%
2 | Cc1cccc(-c2nc(-c3ccc(S(C)(=O)=O)cc3)sc2-c2ccnc(NCCc3ccccc3)c2)c1 | 0% | 18% | 6% | 0% | 44% | 0% | 0% | 0% | 0% | 0% | 0% | 9% | 2% | 15% | 1% | 14% | 13% | 10% | 23% | 0%
3 | Nc1ncnc2[nH]c(-c3ccccc3)nc12 [AH5015] | 0% | 15% | 0% | 5% | 0% | 0% | 0% | 2% | 0% | 11% | 7% | 0% | 0% | 0% | 0% | 6% | 32% | 0% | 0% | 0%
4 | Cn1ccc2ncnc(Oc3ccc(NC(=O)Nc4ccccc4)cc3)c21 | 0% | 0% | 0% | 0% | 0% | 0% | 0% | 11% | 0% | 0% | 0% | 0% | 13% | 12% | 9% | 36% | 2% | 0% | 17% | 1%
5 | O=C(Nc1n[nH]c2nc(-c3nccs3)c(Br)cc12)C1CCCC1 [SB-742609] | 0% | 19% | 100% | 0% | 0% | 0% | 86% | 60% | 41% | 14% | 81% | 0% | 73% | 0% | 100% | 0% | 88% | 0% | 0% | 0%
6 | CS(=O)(=O)c1ccc(-c2c(-c3ncn[nH]3)sc(N3CCOCC3)c2C#N)cc1 | 19% | 0% | 9% | 10% | 0% | 0% | 0% | 17% | 0% | 0% | 1% | 38% | 31% | 18% | 6% | 22% | 7% | 13% | 0% | 0%
7 | O=c1cc(N2CCOCC2)nc2n(Cc3cccc(Cl)c3Cl)ccn12 [GSK2286295] | 16% | 9% | 13% | 16% | 0% | 23% | 0% | 0% | 0% | 0% | 0% | 0% | 0% | 0% | 14% | 0% | 7% | 0% | 2% | 0%
8 | COc1cc2ncn(-c3cc(OCC4CCCO4)c(C(N)=O)s3)c2cc1OC (stereo not drawn) [GSK204607] | 8% | 0% | 0% | 8% | 0% | 0% | 0% | 0% | 0% | 0% | 13% | 0% | 4% | 32% | 0% | 11% | 1% | 0% | 0% | 0%
9 | O=S(=O)(c1ccc(-c2ccnc3[nH]ccc23)cc1)N1CCCC1 [GSK846226] | 23% | 5% | 0% | 17% | 0% | 2% | 0% | 1% | 0% | 0% | 0% | 0% | 2% | 0% | 0% | 7% | 5% | 0% | 4% | 0%
10 | COc1cccc(-c2cc(-c3c[nH]nc3-c3ccccn3)ccn2)c1 [GW680338] | 9% | 18% | 0% | 9% | 0% | 10% | 0% | 6% | 58% | 0% | 31% | 0% | 0% | 44% | 0% | 0% | 0% | 23% | 0% | 0%
11 | O=C1NC(=O)C(N2CCc3ccccc32)=C1c1ccccc1Cl [SB-373598] | 4% | 0% | 0% | 3% | 0% | 12% | 16% | 0% | 14% | 15% | 27% | 0% | 29% | 25% | 8% | 18% | 23% | 4% | 0% | 2%
12 | Fc1cc(Cl)ccc1Nc1ccnc2cc(I)ccc12 [GW551191] | 0% | 24% | 0% | 0% | 0% | 16% | 0% | 0% | 0% | 0% | 23% | 0% | 0% | 7% | 0% | 0% | 21% | 0% | 3% | 0%
13 | Cl.c1ccc(-c2n[nH]cc2-c2ccnc(-c3ccc(CN4CCOCC4)cc3)c2)nc1 [GW776245] | 19% | 6% | 5% | 8% | 0% | 0% | 0% | 46% | 4% | 0% | 0% | 12% | 0% | 52% | 0% | 59% | 9% | 6% | 0% | 0%
14 | COc1ccccc1CNC(=O)c1cc(C(=O)c2ccccc2C)c[nH]1 [GSK364507] | 5% | 12% | 0% | 19% | 0% | 15% | 0% | 10% | 0% | 7% | 0% | 9% | 0% | 5% | 0% | 10% | 16% | 0% | 0% | 0%
15 | Cl.Oc1ccc(-c2nc(-c3ccccc3)[nH]c2-c2ccncc2)cc1 [SB-428218] | 15% | 0% | 0% | 5% | 0% | 8% | 0% | 55% | 49% | 2% | 0% | 0% | 0% | 0% | 0% | 0% | 32% | 0% | 0% | 0%
16 | COc1ccc(CNC(=O)NC2CCN(c3ccnc(Nc4cc(OC)c(OC)c(OC)c4)n3)C2)cc1 (stereo not drawn) [GSK1379748] | 12% | 10% | 0% | 14% | 0% | 2% | 0% | 0% | 6% | 0% | 36% | 0% | 0% | 51% | 0% | 15% | 20% | 0% | 0% | 0%
17 | COc1ccc(C2=C(Nc3cccc(C(=O)O)c3)C(=O)NC2=O)cc1 [SB-390765] | 7% | 15% | 17% | 13% | 8% | 0% | 12% | 7% | 0% | 0% | 51% | 16% | 3% | 0% | 1% | 0% | 37% | 0% | 13% | 0%
18 | Cc1ccc(NC(=O)Nc2cc(C(C)(C)C)nn2-c2ccccc2)cc1 [GSK1014915] | 0% | 12% | 31% | 7% | 0% | 62% | 0% | 8% | 0% | 4% | 0% | 8% | 0% | 58% | 14% | 15% | 13% | 0% | 14% | 24%
